From the supplement of paper PMC8728848
Shown is part of a subset that was picked to be rich in the strongest signals.

Key:
Experiment in all cases: glycan array binding signal (z-score within array); higher = stronger binding
Settings in all cases: glycan notation: IUPAC condensed, linker removed
[1] = molecular target: Fuc(a1-2)Gal6S(b1-3)GlcNAc
Summary of the method: (§1)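 The binding signal is a Z-score computed within each array and averaged over linkers. Arrays of the same protein sequence at different concentrations or buffers were also averaged together. Data originate from 3228 arrays in the Consortium for Functional Glycomics database, kept only where the protein sequence was available.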

[2] = molecular target: Fuc(a1-2)[Gal(a1-3)]Gal(b1-3)GlcNAc(b1-2)Man(a1-3)[Fuc(a1-2)[Gal(a1-3)]Gal(b1-3)GlcNAc(b1-2)Man(a1-6)]Man(b1-4)GlcNAc(b1-4)[Fuc(a1-6)]GlcNAc
Summary of the method: as §1

[3] = molecular target: Fuc(a1-2)[Gal(a1-3)]Gal(b1-3)GlcNAc(b1-3)GalNAc
Summary of the method: as §1

[4] = molecular target: Fuc(a1-2)[Gal(a1-3)]Gal(b1-4)GlcNAc(b1-2)Man(a1-3)[Fuc(a1-2)[Gal(a1-3)]Gal(b1-4)GlcNAc(b1-2)Man(a1-6)]Man(b1-4)GlcNAc(b1-4)GlcNAc
Summary of the method: as §1

[5] = molecular target: Fuc(a1-2)[Gal(a1-3)]Gal(b1-4)GlcNAc(b1-2)Man(a1-3)[Fuc(a1-2)[Gal(a1-3)]Gal(b1-4)GlcNAc(b1-2)Man(a1-6)]Man(b1-4)GlcNAc(b1-4)[Fuc(a1-6)]GlcNAc
Summary of the method: as §1

[6] = molecular target: Fuc(a1-2)[Gal(a1-3)]Gal(b1-4)[Fuc(a1-3)]GlcNAc(b1-3)GalNAc
Summary of the method: as §1

[7] = molecular target: Fuc(a1-2)[GalNAc(a1-3)]Gal(b1-3)GlcNAc(b1-2)Man(a1-3)[Fuc(a1-2)[GalNAc(a1-3)]Gal(b1-3)GlcNAc(b1-2)Man(a1-6)]Man(b1-4)GlcNAc(b1-4)GlcNAc
Summary of the method: as §1

[8] = molecular target: Fuc(a1-3)GlcNAc
Summary of the method: as §1

[9] = molecular target: Fuc(a1-3)[Gal3S(b1-4)]GlcNAc
Summary of the method: as §1

[10] = molecular target: Gal(a1-3)Gal(b1-3)GlcNAc(b1-6)GalNAc
Summary of the method: as §1

[11] = molecular target: Gal(a1-4)Gal(b1-4)GlcNAc(b1-2)Man(a1-3)[Gal(a1-4)Gal(b1-4)GlcNAc(b1-2)Man(a1-6)]Man(b1-4)GlcNAc(b1-4)GlcNAc
Summary of the method: as §1

[12] = molecular target: Gal(b1-3)GalNAc(b1-3)Gal
Summary of the method: as §1

[13] = molecular target: Gal(b1-3)GlcNAc(b1-3)Gal(b1-4)GlcNAc(b1-2)Man(a1-3)[Gal(b1-3)GlcNAc(b1-3)Gal(b1-4)GlcNAc(b1-2)Man(a1-6)]Man(b1-4)GlcNAc(b1-4)GlcNAc
Summary of the method: as §1

[14] = molecular target: Gal(b1-4)GlcNAc(a1-6)Gal(b1-4)GlcNAc
Summary of the method: as §1

[15] = molecular target: Gal(b1-4)GlcNAc(b1-2)Man(a1-3)[Gal(b1-4)GlcNAc(b1-2)][GlcNAc(b1-4)]Man(b1-4)GlcNAc(b1-4)GlcNAc
Summary of the method: as §1

[16] = molecular target: Gal(b1-4)GlcNAc(b1-2)Man(a1-3)[Man(a1-6)]Man(b1-4)GlcNAc(b1-4)GlcNAc
Summary of the method: as §1

[17] = molecular target: Gal(b1-4)GlcNAc(b1-2)[Gal(b1-4)GlcNAc(b1-6)]Man(a1-6)[GlcNAc(b1-4)][Gal(b1-4)GlcNAc(b1-2)Man(a1-3)]Man(b1-4)GlcNAc(b1-4)GlcNAc
Summary of the method: as §1

[18] = molecular target: Gal(b1-4)GlcNAc(b1-3)Gal(b1-4)GlcNAc(b1-2)Man(a1-3)[Gal(b1-4)GlcNAc(b1-3)Gal(b1-4)GlcNAc(b1-2)Man(a1-6)]Man(b1-4)GlcNAc(b1-4)[Fuc(a1-6)]GlcNAc
Summary of the method: as §1

[19] = molecular target: Gal(b1-4)GlcNAc(b1-3)Gal(b1-4)GlcNAc(b1-3)Gal(b1-4)GlcNAc(b1-2)[Gal(b1-4)GlcNAc(b1-3)Gal(b1-4)GlcNAc(b1-3)Gal(b1-4)GlcNAc(b1-6)]Man(a1-6)[Gal(b1-4)GlcNAc(b1-3)Gal(b1-4)GlcNAc(b1-3)Gal(b1-4)GlcNAc(b1-2)Man(a1-3)]Man(b1-4)GlcNAc(b1-4)[Fuc(a1-6)]GlcNAc
Summary of the method: as §1

[20] = molecular target: Gal(b1-4)GlcNAc(b1-3)Gal(b1-4)GlcNAc(b1-3)Gal(b1-4)GlcNAc(b1-3)Gal(b1-4)GlcNAc(b1-2)Man(a1-3)[Gal(b1-4)GlcNAc(b1-3)Gal(b1-4)GlcNAc(b1-3)Gal(b1-4)GlcNAc(b1-3)Gal(b1-4)GlcNAc(b1-2)Man(a1-6)]Man(b1-4)GlcNAc(b1-4)[Fuc(a1-6)]GlcNAc
Summary of the method: as §1

[21] = molecular target: Gal3S(b1-3)[Fuc(a1-4)]GlcNAc
Summary of the method: as §1

[22] = molecular target: Gal6S(b1-3)GlcNAc6S
Summary of the method: as §1

[23] = molecular target: GlcNAc(b1-2)Man(a1-3)[GlcNAc(b1-2)Man(a1-6)]Man(b1-4)GlcNAc(b1-4)GlcNAc
Summary of the method: as §1

[24] = molecular target: GlcNAc(b1-2)[GlcNAc(b1-4)]Man(a1-3)[GlcNAc(b1-4)][GlcNAc(b1-2)[GlcNAc(b1-6)]Man(a1-6)]Man(b1-4)GlcNAc(b1-4)GlcNAc
Summary of the method: as §1

[25] = molecular target: GlcNAc(b1-3)Gal
Summary of the method: as §1

[26] = molecular target: GlcNAc(b1-3)Gal(b1-4)GlcNAc(b1-2)Man(a1-3)[GlcNAc(b1-3)Gal(b1-4)GlcNAc(b1-2)Man(a1-6)]Man(b1-4)GlcNAc(b1-4)GlcNAc
Summary of the method: as §1

[27] = molecular target: GlcNAc(b1-3)Gal(b1-4)GlcNAc(b1-2)Man(a1-3)[GlcNAc(b1-3)Gal(b1-4)GlcNAc(b1-2)Man(a1-6)]Man(b1-4)GlcNAc(b1-4)[Fuc(a1-6)]GlcNAc
Summary of the method: as §1

[28] = molecular target: GlcNAc(b1-3)Gal(b1-4)GlcNAc(b1-3)Gal(b1-4)GlcNAc(b1-2)Man(a1-3)[GlcNAc(b1-3)Gal(b1-4)GlcNAc(b1-3)Gal(b1-4)GlcNAc(b1-2)Man(a1-6)]Man(b1-4)GlcNAc(b1-4)GlcNAc
Summary of the method: as §1

B1: PpFlo2 (Pichia pastoris) (protein)
chain: MGSSHHHHHHSSGLVPRGSHMDDSGNGDNSDTAYGCDITTNAVDGFDATIYQYNANDLRLIRDPTFMSTGYLGRNVLNKISGVTVPGFNIWNPSSRTATVYGVKNVNYYNMVLELKGYFKADVSGDYKLTLSHIDDSSMLFFGKETAFKCCDAGSIPLNEAPTDYSLFTIKPSNQVNSEVISATQYLEAGKYYPVRIVFVNALERARFDFKLTIPSGAVLDDFQNYIYQFGDLDENSCHE
glycan array binding signal (z-score) [1]: -0.272 | glycan array binding signal (z-score) [2]: -0.293 | glycan array binding signal (z-score) [3]: -0.288 | glycan array binding signal (z-score) [4]: -0.209 | glycan array binding signal (z-score) [5]: -0.288 | glycan array binding signal (z-score) [6]: -0.297 | glycan array binding signal (z-score) [7]: -0.287 | glycan array binding signal (z-score) [8]: -0.292 | glycan array binding signal (z-score) [9]: -0.313 | glycan array binding signal (z-score) [10]: -0.271 | glycan array binding signal (z-score) [11]: -0.23 | glycan array binding signal (z-score) [12]: -0.272 | glycan array binding signal (z-score) [13]: -0.174 | glycan array binding signal (z-score) [14]: -0.273 | glycan array binding signal (z-score) [15]: -0.344 | glycan array binding signal (z-score) [16]: -0.273 | glycan array binding signal (z-score) [17]: -0.297 | glycan array binding signal (z-score) [18]: -0.25 | glycan array binding signal (z-score) [19]: -0.261 | glycan array binding signal (z-score) [20]: -0.243 | glycan array binding signal (z-score) [21]: -0.286 | glycan array binding signal (z-score) [22]: -0.286 | glycan array binding signal (z-score) [23]: 3.88 | glycan array binding signal (z-score) [24]: 0.675 | glycan array binding signal (z-score) [25]: 1.09 | glycan array binding signal (z-score) [26]: 4.64 | glycan array binding signal (z-score) [27]: 4.49 | glycan array binding signal (z-score) [28]: 3.9
